Each structure is given as a SMILES string. Results filed as inconclusive are left out. The source made the active and inactive calls. Calls come from the whole dose curve; as a rule, active = well fitted inhibition curve with a large enough effect; inconclusive = small, poorly fitted or top-dose-only effect; inactive = flat fitted curve, though single readings scatter.
Potency is the fitted concentration of half-maximal effect.

Sequence of Ubiquitin carboxyl-terminal hydrolase 2 (Homo sapiens) (O75604 whole entry, looked up): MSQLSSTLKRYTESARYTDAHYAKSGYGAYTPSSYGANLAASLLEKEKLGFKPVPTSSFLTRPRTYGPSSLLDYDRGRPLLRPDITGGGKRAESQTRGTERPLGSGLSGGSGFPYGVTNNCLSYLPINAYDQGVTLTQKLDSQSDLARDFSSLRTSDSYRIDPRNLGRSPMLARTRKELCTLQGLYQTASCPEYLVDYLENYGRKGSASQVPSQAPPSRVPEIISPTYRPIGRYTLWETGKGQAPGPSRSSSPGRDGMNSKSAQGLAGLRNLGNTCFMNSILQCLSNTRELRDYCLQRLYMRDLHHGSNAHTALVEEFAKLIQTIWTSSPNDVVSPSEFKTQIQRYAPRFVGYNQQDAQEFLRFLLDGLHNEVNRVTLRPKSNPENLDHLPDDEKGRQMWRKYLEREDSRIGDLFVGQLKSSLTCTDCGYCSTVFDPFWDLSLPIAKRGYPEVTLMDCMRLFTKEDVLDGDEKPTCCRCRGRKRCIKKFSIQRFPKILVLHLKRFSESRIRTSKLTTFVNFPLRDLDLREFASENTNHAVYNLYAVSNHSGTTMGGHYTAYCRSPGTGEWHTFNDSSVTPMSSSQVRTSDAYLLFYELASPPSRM

The test concerns the target Ubiquitin carboxyl-terminal hydrolase 2 (Homo sapiens) (UniProt O75604). In words: qHTS for Inhibitors of Ubiquitin-specific Protease USP2a Using CHOP2 as the Reporter: K484 Substrate (AID 652173).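 Note: cleavage of internally quenched K48 di-ubiquitin substrate measured as rising fluorescence over time; nearly all actives have a fitted effect of over 70% in size.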 Particulars: USP2 cleavage of DiUb K48 IQF substrate, fluorescence; series mostly up to 57.5 µM. The method, boiled down:
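USP2 (dispensed at 5 nM) was pinned with compounds, then DiUb K48 internally quenched fluorescent substrate (dispensed at 100 nM) was added. The buffer was 20 mM Tris pH 8, 2 mM beta-mercaptoethanol and 0.05% CHAPS. Cleavage was read kinetically as rising fluorescence, Ex 525/Em 598.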
On the technique in general: qHTS replaces the single test concentration by a dilution series.
In the case of `COc1ccc(Cl)cc1C(=O)Nc1nc(-c2ccccc2)cs1`, the Potency was 9.68 µM (active).
With `COc1c(NS(=O)(=O)c2ccc(C)cc2)cccc1C(=O)Nc1nc(-c2ccccc2)cs1`, the Potency was 3.06 µM (active).
Turning to `Cc1ccc(-c2cc(C(=O)Nc3ccccc3C)c3ccccc3n2)cc1C`, the Potency was 21.7 µM (active).
The value for `Cc1ccc(NS(=O)(=O)c2ccc(C(=O)Nc3nc(-c4ccccc4)cs3)cc2)cc1` was 3.43 µM (active); that for `O=C(Nc1ccc(S(=O)(=O)Nc2nccs2)cc1)[C@@H]1CC[C@H](C(=O)c2ccccc2)C1` was 24.3 µM (active).
Consider `Cc1ccc(C(=O)Nc2ccccc2C(=O)Nc2nc(-c3ccccc3)cs2)cc1`, for which the Potency was 5.44 µM (active).
As to `COc1ccc(NS(=O)(=O)c2ccc(C)cc2)cc1C(=O)Nc1nc(-c2ccccc2)cs1`, the Potency is 3.43 µM (active).
In the case of `CC(C)Oc1ccccc1C(=O)Nc1nc(-c2ccccc2)cs1`, the Potency is 17.2 µM (active).
The value for `Cc1ccc(S(=O)(=O)Nc2cc(Cl)cc(C(=O)Nc3nc(-c4ccccc4)cs3)c2)cc1` was 3.06 µM (active); that for `Cc1ccc(S(=O)(=O)N(C)c2ccccc2C(=O)Nc2nc(-c3ccccc3)cs2)cc1` was 6.11 µM (active); that for `COc1ccccc1C(=O)Nc1nc(-c2ccccc2)cs1` was 10.9 µM (active).
`Cc1ccc(S(=O)(=O)Nc2ccc(C(=O)Nc3nc(-c4ccccc4)cs3)c(Cl)c2)cc1`: the Potency is 1.93 µM (active).
On to `Cc1ccc(S(=O)(=O)Nc2ccccc2C(=O)Nc2nc(-c3ccccc3)c(C)s2)cc1`, for which the Potency was 1.93 µM (active).
For the compound `CC(C)(C)C1CCC(C(=O)Nc2ccc(S(=O)(=O)Nc3nccs3)cc2)CC1` (stereo unspecified), the Potency was 10.9 µM (active).
In the case of `COc1cccc(NS(=O)(=O)c2ccc(C)cc2)c1C(=O)Nc1nc(-c2ccccc2)cs1`, the Potency is 4.32 µM (active).
For `Cc1ccc(-c2cc(C(=O)Nc3ccc(S(=O)(=O)Nc4ccc(C#N)cc4)cc3)c3ccccc3n2)cc1C`, the Potency was 3.06 µM (active).
On to `Cc1ccc(S(=O)(=O)Nc2cccc(C(=O)Nc3nc(-c4ccc(Cl)cc4)cs3)c2)cc1`, for which the Potency is 2.43 µM (active).
The value for `Cc1ccc(S(=O)(=O)Nc2ccccc2C(=O)Nc2ncc(-c3ccccc3)s2)cc1` was 1.93 µM (active); that for `Cc1ccc(S(=O)(=O)Nc2ccccc2C(=O)Nc2ccc(-c3ccccc3)cc2)cc1` was 2.43 µM (active); that for `COC(=O)c1ccccc1C(=O)Nc1nc(-c2ccccc2)cs1` was 30.6 µM (active).
Regarding `O=C(Nc1ccc(S(=O)(=O)Nc2nccs2)cc1)C1CCC2(CCC2)CC1`, the Potency is 24.3 µM (active).
Under `Cc1ccc(NS(=O)(=O)c2cccc(C(=O)Nc3nc(-c4ccccc4)cs3)c2)cc1` stands 3.06 µM (active); under `Cc1ccc(-c2cc(C(=O)Nc3ccc(S(=O)(=O)N(C)C)cc3)c3ccccc3n2)cc1C`, 4.32 µM (active); under `Cc1ccc(S(=O)(=O)n2cc(C(=O)Nc3nc(-c4ccccc4)cs3)c3ccccc32)cc1`, 6.11 µM (active).
For `Cc1ccc(S(=O)(=O)Nc2cc(C(=O)Nc3nc(-c4ccccc4)cs3)ccc2Cl)cc1`, the Potency was 2.17 µM (active).
Regarding `Cc1ccc(-c2cc(C(=O)Nc3ccn[nH]3)c3ccccc3n2)cc1C`, the Potency was 27.3 µM (active).
